Our source for the residual activity values is ChEMBL document CHEMBL2218924, “A broad activity screen in support of a chemogenomic map for kinase signalling research and drug discovery” (Biochem J, 2013).

Test [1] has as its target Platelet-derived growth factor receptor alpha (Homo sapiens) (UniProt P16234). The note with it: at 1 µM.
Test [2] shares this target. The note with it: at 10 µM.
The target in test [3] is Platelet-derived growth factor receptor beta (Homo sapiens) (UniProt P09619). The note with it: at 1 µM.
For test [4] the target is unchanged. The settings on record: at 10 µM.
The target of test [5] is T1, 3-phosphoinositide-dependent protein kinase 1 (Homo sapiens) (UniProt O15530).
T1 sequence (whole entry): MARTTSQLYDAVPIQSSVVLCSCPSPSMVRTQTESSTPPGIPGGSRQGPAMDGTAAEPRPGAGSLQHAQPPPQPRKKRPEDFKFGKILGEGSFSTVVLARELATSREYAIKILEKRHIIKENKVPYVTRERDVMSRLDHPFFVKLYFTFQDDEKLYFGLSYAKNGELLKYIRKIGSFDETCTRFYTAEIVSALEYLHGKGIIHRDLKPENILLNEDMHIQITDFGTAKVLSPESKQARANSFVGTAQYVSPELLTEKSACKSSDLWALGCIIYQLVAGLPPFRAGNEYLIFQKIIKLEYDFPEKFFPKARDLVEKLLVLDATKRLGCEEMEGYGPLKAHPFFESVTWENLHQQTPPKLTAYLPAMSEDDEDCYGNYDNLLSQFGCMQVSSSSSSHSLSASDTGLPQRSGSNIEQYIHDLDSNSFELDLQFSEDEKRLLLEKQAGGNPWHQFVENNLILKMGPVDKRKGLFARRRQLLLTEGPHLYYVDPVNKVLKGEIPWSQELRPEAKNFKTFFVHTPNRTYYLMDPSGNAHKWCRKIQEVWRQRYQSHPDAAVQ
The note with it: at 1 µM.

In test [6] the target is T1, 3-phosphoinositide-dependent protein kinase 1 (Homo sapiens). The note with it: at 10 µM.
Test [7] concerns the target cAMP-dependent protein kinase catalytic subunit alpha (Homo sapiens) (UniProt P17612). The note with it: at 1 µM.
The target is the same in test [8]. The settings on record: at 10 µM.
The target in test [9] is RAC-gamma serine/threonine-protein kinase (Homo sapiens) (UniProt Q9Y243). The note with it: at 1 µM.
For test [10] the target is unchanged. The note with it: at 10 µM.

Chain of RAC-gamma serine/threonine-protein kinase (Homo sapiens) (Q9Y243 whole entry): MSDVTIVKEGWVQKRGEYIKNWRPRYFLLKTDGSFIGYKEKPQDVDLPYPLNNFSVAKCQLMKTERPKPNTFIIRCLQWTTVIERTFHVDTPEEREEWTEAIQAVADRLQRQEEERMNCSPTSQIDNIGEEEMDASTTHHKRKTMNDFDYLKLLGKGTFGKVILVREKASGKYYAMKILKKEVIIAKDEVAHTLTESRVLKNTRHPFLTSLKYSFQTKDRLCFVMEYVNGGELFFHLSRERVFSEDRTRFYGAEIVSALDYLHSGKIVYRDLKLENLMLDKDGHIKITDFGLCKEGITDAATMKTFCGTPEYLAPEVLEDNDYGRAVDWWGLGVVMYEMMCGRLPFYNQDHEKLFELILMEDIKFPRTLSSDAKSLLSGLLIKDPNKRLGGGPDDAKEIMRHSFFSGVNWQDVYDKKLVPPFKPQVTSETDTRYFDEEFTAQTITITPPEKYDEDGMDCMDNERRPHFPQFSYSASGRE
Chain of Platelet-derived growth factor receptor beta (Homo sapiens) (P09619 whole entry): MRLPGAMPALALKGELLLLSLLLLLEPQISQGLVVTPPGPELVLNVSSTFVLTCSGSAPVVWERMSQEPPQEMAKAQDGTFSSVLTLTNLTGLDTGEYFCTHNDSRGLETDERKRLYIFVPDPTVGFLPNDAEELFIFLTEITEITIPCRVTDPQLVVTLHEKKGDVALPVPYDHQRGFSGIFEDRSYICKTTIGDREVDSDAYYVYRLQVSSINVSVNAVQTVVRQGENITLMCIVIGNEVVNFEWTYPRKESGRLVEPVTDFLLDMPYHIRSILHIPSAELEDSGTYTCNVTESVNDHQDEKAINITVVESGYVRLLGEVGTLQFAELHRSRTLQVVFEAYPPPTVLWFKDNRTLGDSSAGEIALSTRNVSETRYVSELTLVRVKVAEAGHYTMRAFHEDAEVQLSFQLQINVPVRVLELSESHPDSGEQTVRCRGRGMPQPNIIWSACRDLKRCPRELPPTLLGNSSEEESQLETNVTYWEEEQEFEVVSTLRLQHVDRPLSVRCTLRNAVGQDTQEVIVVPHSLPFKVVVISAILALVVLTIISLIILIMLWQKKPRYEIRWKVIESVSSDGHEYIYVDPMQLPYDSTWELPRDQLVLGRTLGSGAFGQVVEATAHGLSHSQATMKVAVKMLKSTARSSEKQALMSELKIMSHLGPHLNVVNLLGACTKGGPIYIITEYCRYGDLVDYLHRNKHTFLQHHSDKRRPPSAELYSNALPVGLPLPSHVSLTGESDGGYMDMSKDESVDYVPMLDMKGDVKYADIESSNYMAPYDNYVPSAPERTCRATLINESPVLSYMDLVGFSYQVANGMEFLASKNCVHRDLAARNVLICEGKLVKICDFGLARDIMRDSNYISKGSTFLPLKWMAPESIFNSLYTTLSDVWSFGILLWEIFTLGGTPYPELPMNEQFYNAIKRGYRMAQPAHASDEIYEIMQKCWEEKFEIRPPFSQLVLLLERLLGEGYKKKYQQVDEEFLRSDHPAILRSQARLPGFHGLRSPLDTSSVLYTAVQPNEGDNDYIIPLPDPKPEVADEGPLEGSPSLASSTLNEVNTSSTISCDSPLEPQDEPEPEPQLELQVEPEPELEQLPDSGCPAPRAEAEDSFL
Chain of Platelet-derived growth factor receptor alpha (Homo sapiens) (P16234 whole entry): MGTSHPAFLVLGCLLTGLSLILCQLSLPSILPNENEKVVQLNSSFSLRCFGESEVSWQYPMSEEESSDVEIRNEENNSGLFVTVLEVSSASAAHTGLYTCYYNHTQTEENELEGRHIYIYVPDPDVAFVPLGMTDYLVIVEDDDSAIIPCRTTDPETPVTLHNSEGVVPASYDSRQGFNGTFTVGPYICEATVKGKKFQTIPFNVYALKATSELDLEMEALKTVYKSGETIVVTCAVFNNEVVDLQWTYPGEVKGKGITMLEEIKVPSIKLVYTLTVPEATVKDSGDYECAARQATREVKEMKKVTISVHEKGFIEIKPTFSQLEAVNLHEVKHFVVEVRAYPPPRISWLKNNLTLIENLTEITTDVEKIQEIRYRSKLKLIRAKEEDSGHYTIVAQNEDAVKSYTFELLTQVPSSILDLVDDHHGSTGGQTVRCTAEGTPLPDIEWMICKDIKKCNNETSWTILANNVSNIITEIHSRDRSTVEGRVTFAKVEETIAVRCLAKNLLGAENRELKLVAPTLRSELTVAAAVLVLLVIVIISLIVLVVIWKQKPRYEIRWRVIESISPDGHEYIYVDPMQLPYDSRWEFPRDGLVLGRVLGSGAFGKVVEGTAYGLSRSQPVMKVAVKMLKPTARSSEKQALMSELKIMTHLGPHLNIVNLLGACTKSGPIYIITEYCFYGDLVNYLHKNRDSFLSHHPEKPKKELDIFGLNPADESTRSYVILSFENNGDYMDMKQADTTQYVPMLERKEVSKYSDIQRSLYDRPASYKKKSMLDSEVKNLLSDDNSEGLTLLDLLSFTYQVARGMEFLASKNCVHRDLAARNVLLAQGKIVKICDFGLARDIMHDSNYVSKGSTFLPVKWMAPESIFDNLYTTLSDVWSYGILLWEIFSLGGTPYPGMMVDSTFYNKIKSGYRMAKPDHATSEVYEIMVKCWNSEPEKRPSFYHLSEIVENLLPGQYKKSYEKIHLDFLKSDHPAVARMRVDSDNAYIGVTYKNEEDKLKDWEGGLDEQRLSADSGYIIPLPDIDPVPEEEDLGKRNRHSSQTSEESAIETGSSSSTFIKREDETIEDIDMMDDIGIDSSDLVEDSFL

As to `Nc1nc(Nc2ccc(S(N)(=O)=O)cc2)nn1C(=S)Nc1c(F)cccc1F`, the residual activity (usually the signal under treatment as a percentage of the control signal) was determined as 82% in test [1]; 39% in test [2]; 83% in test [3]; 24% in [4]; 3% in [5]; 0% in [6]. The values for the residual activity in [7] and in [8] were 53% and 16%, respectively.
Regarding `CC(=O)O/N=C1\C(=C2\C(=O)Nc3cc(Br)ccc32)Nc2ccccc21`, the residual activity turned out to be 102% in [1]; 79% in [2]; 86% in test [3]; 52% in test [4]; 91% in test [5]; 67% in test [6]. Moreover, the residual activity in test [7] came to 86%; in test [8], 93%; in test [9], 98%; in test [10], 79%.
Take `N#Cc1cnc2cnc(NCc3cccnc3)cc2c1Nc1ccc(F)c(Cl)c1`: the residual activity in test [1] stood at 97%; in test [2], 54%; in test [3], 119%; in test [4], 88%; in test [5], 45%; in [6], 41%. Besides, the residual activity in test [7] amounted to 5%; in [8], 1%.
For `CNc1cc2c(Nc3cccc(Br)c3)ncnc2cn1`, the residual activity in test [1] is 122%; in test [2], 107%; in [3], 109%; in test [4], 113%; in [5], 100%; in test [6], 64%. For the same molecule, the residual activity was 102% in [7], 98% in test [8], 104% in test [9] and 93% in [10].
As for `Nc1cccc(-c2cc3c(Oc4cccc(O)c4)ncnc3[nH]2)c1`, the residual activity in [1] was found to be 48%; in [2] it was 10%; in test [3] it was 48%; in test [4] it was 8%; in test [5], 92%; in test [6], 40%. Further, the residual activity in test [7] was determined as 94%; in [8], 85%.
As for `CCC(=O)Nc1ccc2ncnc(Nc3cccc(Br)c3)c2c1`, the residual activity worked out at 117% in test [1]; 91% in test [2]; 96% in [3]; 92% in test [4]; 111% in test [5]; 107% in [6]. For the same molecule, the residual activity in test [7] was found to be 88%; in test [8], 102%; in test [9], 102%; in test [10], 99%.
Regarding `Cc1nc2cc3nc(-c4cccs4)cnc3cc2n1C`, the residual activity in test [1] is 78%; in [2], 15%; in test [3], 97%; in test [4] it was 46%; in test [5] it was 109%; in [6], 109%. Besides, the residual activity in test [7] came out at 104%; in test [8], 106%; in [9], 112%; in test [10], 102%.
As for `NC(=O)c1ccc2[nH]c(-c3ccc(Oc4ccc(Cl)cc4)cc3)nc2c1`, the residual activity in [1] turned out to be 115%; in test [2] it was 121%; in test [3] it was 107%; in [4], 128%; in test [5], 105%; in test [6], 107%. The residual activity in test [7] came out at 106%; in [8] it was 129%; in test [9], 106%; in [10], 103%.
With `O=C1NC(=O)/C(=C/c2ccc3c(c2)OC(F)(F)O3)S1`, the residual activity turned out to be 127% in test [1]; 113% in [2]; 108% in test [3]; 116% in test [4]; 108% in [5]; 106% in test [6]. In addition, the residual activity was 102% in test [7], 74% in [8], 97% in test [9] and 83% in [10].
For `Cn1cc(/C=C2\C(=O)Nc3ccc(S(N)(=O)=O)cc32)c2ccccc21`, the residual activity in [1] came out at 77%; in [2], 33%; in test [3], 98%; in test [4], 51%; in test [5] it was 76%; in test [6], 32%. Moreover, the residual activity in [7] was 93%; in test [8], 57%; in test [9] it was 88%; in test [10] it was 81%.
On to `CC(C)n1cnc2/c(=N/c3cccc(Cl)c3)nc(NCCO)[nH]c21`, for which the residual activity in [1] came to 105%; in test [2], 107%; in test [3] it was 108%; in test [4], 113%; in [5], 96%; in test [6], 81%. The residual activity was 96% in [7], 89% in test [8], 95% in test [9] and 76% in test [10].
Consider `O=c1c2ccccc2[nH]c(=S)n1CCN1CCC(=C(c2ccc(F)cc2)c2ccc(F)cc2)CC1`, for which the residual activity in [1] was 105%; in test [2] it was 97%; in test [3], 106%; in test [4] it was 85%; in test [5], 116%; in test [6] it was 111%. Also, the residual activity was determined as 92% in test [7], 114% in test [8], 93% in test [9] and 40% in test [10].
On to `Cc1nc(-c2ccccc2)c(-c2ccncc2)o1`, for which the residual activity was 89% in [1]; 83% in test [2]; 99% in test [3]; 92% in test [4]; 114% in test [5]; 102% in test [6]. The residual activity in test [7] came out at 94%; in test [8] it was 85%; in [9], 118%; in test [10], 88%.
On to `CC(C)n1cnc2c(NCc3ccccc3)nc(NCCCO)nc21`, for which the residual activity is 105% in test [1]; 107% in test [2]; 98% in [3]; 94% in test [4]; 107% in test [5]; 104% in test [6]. Further, the residual activity in test [7] turned out to be 98%; in [8], 99%; in test [9], 104%; in [10] it was 90%.
On to `COc1ccc(C(=O)Nc2sc3c(c2C(N)=O)CCCC3)cc1OC`, for which the residual activity in [1] is 87%; in test [2] it was 86%; in test [3], 89%; in [4], 97%; in test [5], 95%; in test [6], 96%. In addition, the residual activity was found to be 97% in test [7], 95% in [8], 102% in test [9] and 87% in [10].
Regarding `Oc1c2ccccc2c2c3c(cccc13)N=N2`, the residual activity came out at 108% in test [1]; 86% in test [2]; 99% in [3]; 96% in test [4]; 72% in test [5]; 19% in test [6]. Moreover, the residual activity in test [7] is 89%; in [8], 73%; in test [9], 89%; in test [10], 66%.
